# Screening data (PubChem BioAssay)
# ATXN2 expr inh: inhibitors of ATXN2 expression; HEK-293 ATXN2-luciferase reporter, luminescence, 24 h; Potency, µM (doses to about 57 µM), for the others: at the top dose activity change, negative = inhibition, actives largely listed as inhibitors; 360,000 compounds, 0.72% hits; AID 1745845; note: potency is the fitted concentration of half-maximal effect; % is set by controls: 0 for no effect and ±100 for the full control effect; nearly all actives have a fitted effect of over 55% in size
#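 ATXN2-luciferase reporter cells (luciferase flanked by upstream and downstream ATXN2 gene portions) were treated 24 h at 37 °C with compounds at up to 57 uM. SteadyGlo luminescence gave expression; GF-AFC fluorescence gave viability.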
# D3 ag: activates the human D3 dopamine receptor; P35462; D3R DiscoveRx beta-arrestin cells, luminescence, 90 min; max activation, %; 410,000 compounds, 0.58% hits; AID 652048; in the data active = max activation above about 30%; note: 0% is about no effect
# Target sequence (P35462 whole entry, looked up): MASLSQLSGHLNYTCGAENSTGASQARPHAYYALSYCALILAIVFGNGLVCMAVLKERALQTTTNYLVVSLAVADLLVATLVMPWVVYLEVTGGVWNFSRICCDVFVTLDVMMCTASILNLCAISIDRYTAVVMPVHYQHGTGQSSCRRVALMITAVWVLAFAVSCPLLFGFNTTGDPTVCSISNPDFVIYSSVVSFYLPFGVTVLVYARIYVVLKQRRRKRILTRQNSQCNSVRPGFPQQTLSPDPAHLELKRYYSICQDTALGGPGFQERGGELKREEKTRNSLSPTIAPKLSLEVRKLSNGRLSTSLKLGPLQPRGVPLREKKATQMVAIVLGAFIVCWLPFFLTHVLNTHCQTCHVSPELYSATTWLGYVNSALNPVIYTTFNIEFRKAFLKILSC
#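 Agonist-mode cell screen: cells plated at 1500/well and incubated overnight at 37 °C, then exposed to library compounds for 90 min at 37 °C. Detection reagent was added for 30–60 min at room temperature, and luminescence was read.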
# HepG2 tox: counter-screen for TGF-b inhibitors: cytotoxicity in HepG2 cells; 410,000 compounds, 0.76% hits; Potency, µM (titrated, usually from 46.1 µM), without a hit: top-dose activity change, negative = cytotoxicity, most hits filed as cytotoxic; HepG2 CAGA-GFP viability, ATP luminescence, 18 h; note: potency is the fitted concentration of half-maximal effect
#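 CellTiter-Glo luminescence gave cytotoxicity after 18 hours at 37 degrees C. The cells were HepG2 CAGA-GFP in 1% FBS DMEM, stimulated with 500 pg/mL TGF-beta after compound addition. %Activity was normalised to no-cell wells (complete cell-killing) and DMSO (no toxicity), and curves were fitted and classified.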
# TGFb inhibitor: TGF-b pathway inhibition; AID 588855; 410,000 compounds, 1.2% hits; HepG2 CAGA-GFP TGF-b/SMAD3 reporter, GFP fluorescence, 18 h; TGF-beta stimulated, 500 pg/mL final; Potency, µM (doses to about 46.1 µM), for the others: at the top dose activity, negative = inhibition, hits mostly inhibitors; note: potency is the fitted concentration of half-maximal effect; % is set by controls: 0 for no effect and ±100 for the full control effect; nearly all actives have a fitted effect of over 65% in size
#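 GFP signal (ex488/em500-530) from TGF-beta-stimulated HEPG2 CAGA-GFP cells, 500 pg/mL final, 18 h at 37 degrees C in DMEM plus 1% FBS, normalized to unstimulated and DMSO-stimulated controls.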
# D3 antag: D3 dopamine receptor (human) antagonism. D3R cells, DiscoveRx beta-arrestin luminescence, antagonist mode; hits give low values. AID 652054. 360,000 compounds, 2.5% hits. max response, negative = inhibition, %; in the data active = max response below about -50%; inconclusive = no clear call, values can overlap the other calls; note: % is set by controls: 0 for no effect and ±100 for the full control effect
#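 Cells expressing the human receptor were seeded at 1500 cells/well, incubated overnight at 37 degrees C in 5% CO2, then exposed to library compounds with dopamine controls for 90 minutes at 37 degrees C before luminescent detection.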
# S2 tox: viability counter-screen for ATXN expression inhibitors. AID 651635. S2 cells (HEK-293 line with an ATXN2-luciferase reporter) viability, CellTiter-Fluor protease fluorescence, 24 h. 400,000 compounds, 0.49% hits. Potency, µM (top dose mostly 56.7 µM), most hits filed as cytotoxic; note: potency is the fitted concentration of half-maximal effect; nearly all actives have a fitted effect of over 40% in size
# * = called active by the depositor; i = inactive; ? = inconclusive; . = no result shown; [ ] = another dose, or the depositor's remark. Sampled rows, rich in hits. Any-hit rate of the full collection: about 4.7%. Unless noted, calls come from the whole dose curve; as a rule, active = well fitted curve in the direction sought with a large enough effect; inconclusive = small, poorly fitted or top-dose-only effect, or another doubt; inactive = no such curve, though single readings can be large; an effect the other way counts as inactive or inconclusive.
SMILES,ATXN2 expr inh,D3 ag,HepG2 tox,TGFb inhibitor,D3 antag,S2 tox
CN1CCN(c2nc(NCCOC34CC5CC(CC(C5)C3)C4)nc(OCC(F)(F)F)n2)CC1,-6%,-13,-4%,13%,-61*,?
S=C1NC[C@H](Cc2ccccc2)N1CCCCC1CCCCC1,-12%,-20,-46%,?,-13,?
CC1CCC(n2c(=S)[nH]c3ccccc3c2=O)CC1 (configuration not stated),2%,0,-13%,5%,-7,i
NC(=O)CC[C@@H]1NC(=O)[C@@H]2CCCN2C(=O)c2cc([N+](=O)[O-])cc(I)c2NCCC[C@@H](C(N)=O)NC1=O,-8%,44*,1%,-17%,2,i
CNc1ccc(-c2cccc([N+](=O)[O-])c2)cn1,-12%,-8,-27%,0%,-59*,i
Cc1ccc(Cc2c(-c3ccc(F)cc3)nc3c(C)cc(Br)cn23)cc1,-17%,4,-62%,13µM*,-10,?
Cc1ccc(C2(C)NC(=O)N(CC(=O)Nc3cc(C)on3)C2=O)cc1 (configuration not stated),18%,-3,-2%,-8%,23,i
Cc1ccc(C(=O)Oc2cc(C)n(C)c(=O)c2)cc1,-17%,35*,14%,13%,91,i
Cc1cc(NC(=S)N(CCCN2CCOCC2)Cc2ccco2)ccc1Cl,-11%,-25,8%,?,-19,i
CN1C(=O)C2(CCCCC2)C1c1ccccc1 (configuration not stated),5%,-15,-1%,4%,-76*,i
ON=C1c2ccccc2-c2ccc(Br)cc21,2%,1,-11%,-20%,41,i
O=C(O)C[C@H](O)C[C@H](O)C=Cc1c(C2CC2)nc2ccccc2c1-c1ccc(F)cc1,33%,.,.,.,.,.
CCN(CCCNC(=O)c1cc2c(Cl)nc3ccccc3c2s1)Cc1ccccc1,?,-16,-85%,-104%,.,?
C/C(=N\Nc1ccc(Cl)c(C(=O)O)c1)c1cccc2ccccc12,4%,-10,-22%,13%,-12,i
Cc1cc(C)nc(SCC(=O)Nc2ccnc3ccccc23)n1,0%,3,-11%,-17%,-12,i
O=C(CNC(=O)c1ccccc1Cl)OCc1cc(=O)n2nc(C3CC3)sc2n1,8%,2,-14%,-13%,.,i
CCCSc1nc(N)c2c3c(sc2n1)CN(C)CC3,23%,-22,-40%,7%,-2,i
Clc1cc(Br)ccc1OCCCNCc1ccccc1,-18%,-11,13µM*,11µM*,-88*,i
O=C(Cc1ccc(OCc2ccccn2)cc1)NO,.,.,-27%,-10%,.,.
C=CCNC(=O)c1cc(Cl)ccc1Cl,2%,1,-2%,3%,-5,i
Cc1cccc(C(=O)NCC(c2cccs2)S(=O)(=O)c2cccs2)c1 (configuration not stated),-4%,3,-3%,-9%,.,?
COc1ccccc1N1CCN(C(c2cc3ccc(C)cc3[nH]c2=O)c2nnnn2C2CCCC2)CC1 (configuration not stated),-7%,-9,-3%,1%,-70*,i
O=C(N/N=C/c1ccc2c(c1)OCO2)c1ccccn1,?,-11,7.1µM*,0%,-9,i
Cc1ccc(Cl)c(NC(=O)COC(=O)c2ccccc2C(=O)c2ccc(Cl)c([N+](=O)[O-])c2)c1Cl,?,-23,-44%,?,-71*,.
O=C(NCCc1ccccc1)c1cc(-c2ccccc2)nc2n[nH]c(-c3ccccc3)c12,11%,-9,-54%,?,.,i
SMILES,ATXN2 expr inh,D3 ag,HepG2 tox,TGFb inhibitor,D3 antag,S2 tox
COc1cccc(-c2csc(N3CCN(C(=O)Nc4ccccc4Cl)CC3)n2)c1,.,0,0%,-17%,13,i
OC(COCc1cccs1)CN1CCCCCC1 (configuration not stated),-2%,-4,-35%,16%,-11,i
CCN1CCN(CCCNC(=O)c2csc3c2CCCCC3)CC1,-11%,-4,-22%,9%,-54*,i
COc1cc(/C=N/O)ccc1OCc1ccc(C(=O)O)cc1,0.71µM*,-1,-32%,9%,28,i
Cc1ccccc1NC(=O)/C(=C/c1cccs1)NC(=O)c1ccco1,-14%,-11,1%,8%,-12,i
COc1ccccc1Nc1c2c(nc3ccc(NC(=O)c4ccc(OC)c(OC)c4)cc13)CCCC2,?,-21,22µM*,?,.,25µM*
COc1ccc(N(C(=O)CCl)C(C(=O)NCCc2ccccc2)c2cccs2)cc1 (configuration not stated),28µM*,-3,16µM*,?,1,13µM*
CCC1CCCN1Cn1cnc2c([nH]c3ccccc32)c1=O (configuration not stated),6%,-10,6%,-6%,8,i
OCCNCCCCOc1cccc(Br)c1,4%,-26,-3%,3%,-27,i
Oc1c(N=Nc2ccccn2)ccc2ccccc12,7.9µM*,-7,-44%,6.3µM*,?,10µM*
COc1ccc(CN2CCN(c3ccccc3OC)CC2)cc1OC,-19%,-31,-22%,-21%,-77*,i
Cc1cccc(NC(=O)c2ccc([N+](=O)[O-])s2)c1C,-39%,-11,14µM*,11µM*,-11,?
O=C(NCC1CC1)c1cccc2c(-c3ccc(F)c(F)c3)coc12,-5%,2,-24%,11%,13,i
Cc1ccc(S(=O)(=O)N(CC(=O)NCCC2=CCCCC2)Cc2ccccc2F)cc1,3%,6,2%,-22%,-74*,i
O=C(c1cccs1)N1CCN(c2ccc(Cl)cc2)CC1,9%,-1,7%,10%,8,i
O=C(NCCc1ccc(Cl)cc1)c1ccc(CS(=O)Cc2cccc(Cl)c2)o1 (configuration not stated),.,-22,-19%,8.9µM*,.,.
